Holding throughout (conditions): Compound concentration 20.0 uM, Protein concentration 2.0 uM, Result type QC Liability
The target of experiment [1] is Tyrosine-protein kinase ABL1 (Homo sapiens) (UniProt P00519).
The target in experiment [2] is Cyclin-dependent kinase 2 (Homo sapiens) (UniProt P24941).
Experiment [3] concerns the target Casein kinase I isoform delta (Homo sapiens) (UniProt P48730).
Experiment [4] has as its target Glycogen synthase kinase-3 beta (Homo sapiens) (UniProt P49841).
Experiment [5] concerns the target Mitogen-activated protein kinase 1 (Homo sapiens) (UniProt P28482).
The target in experiment [6] is T1, Aurora kinase A (Homo sapiens) (UniProt O14965).
T1 sequence (whole entry): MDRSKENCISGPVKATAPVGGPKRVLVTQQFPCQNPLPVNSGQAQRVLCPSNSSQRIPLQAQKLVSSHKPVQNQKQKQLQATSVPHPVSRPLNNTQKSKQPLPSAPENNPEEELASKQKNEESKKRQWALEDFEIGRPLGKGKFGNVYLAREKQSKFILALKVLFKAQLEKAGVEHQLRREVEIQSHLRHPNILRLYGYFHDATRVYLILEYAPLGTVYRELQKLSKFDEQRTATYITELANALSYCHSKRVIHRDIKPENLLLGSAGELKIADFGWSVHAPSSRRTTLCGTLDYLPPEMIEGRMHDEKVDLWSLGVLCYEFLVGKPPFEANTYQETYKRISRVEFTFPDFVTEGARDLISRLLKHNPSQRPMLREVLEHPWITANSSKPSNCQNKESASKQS

The structures appear in SMILES notation.

Mitogen-activated protein kinase 1 (Homo sapiens), sequence (P28482 whole entry): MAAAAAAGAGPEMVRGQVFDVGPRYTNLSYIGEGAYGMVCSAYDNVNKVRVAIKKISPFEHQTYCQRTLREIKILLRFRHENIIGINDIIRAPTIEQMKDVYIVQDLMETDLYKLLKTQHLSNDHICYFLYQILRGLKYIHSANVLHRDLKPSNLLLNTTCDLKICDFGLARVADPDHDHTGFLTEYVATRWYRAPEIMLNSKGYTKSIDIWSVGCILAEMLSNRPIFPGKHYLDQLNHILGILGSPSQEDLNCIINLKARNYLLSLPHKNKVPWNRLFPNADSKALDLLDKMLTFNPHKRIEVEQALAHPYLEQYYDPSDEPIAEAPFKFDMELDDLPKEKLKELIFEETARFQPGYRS
Glycogen synthase kinase-3 beta (Homo sapiens), sequence (P49841 whole entry, looked up): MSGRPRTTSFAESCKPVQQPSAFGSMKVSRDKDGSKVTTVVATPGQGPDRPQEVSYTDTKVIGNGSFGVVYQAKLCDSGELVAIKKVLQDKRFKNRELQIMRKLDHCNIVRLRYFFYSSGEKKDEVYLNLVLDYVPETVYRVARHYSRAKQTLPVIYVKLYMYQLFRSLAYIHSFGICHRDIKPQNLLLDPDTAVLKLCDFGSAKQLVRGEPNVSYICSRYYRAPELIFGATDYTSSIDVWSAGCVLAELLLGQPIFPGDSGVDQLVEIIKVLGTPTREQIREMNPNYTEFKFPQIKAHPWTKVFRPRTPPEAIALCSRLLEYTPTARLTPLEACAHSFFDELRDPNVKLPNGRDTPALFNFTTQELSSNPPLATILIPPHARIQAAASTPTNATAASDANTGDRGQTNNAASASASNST
Casein kinase I isoform delta (Homo sapiens), sequence (P48730 whole entry, looked up, canonical isoform): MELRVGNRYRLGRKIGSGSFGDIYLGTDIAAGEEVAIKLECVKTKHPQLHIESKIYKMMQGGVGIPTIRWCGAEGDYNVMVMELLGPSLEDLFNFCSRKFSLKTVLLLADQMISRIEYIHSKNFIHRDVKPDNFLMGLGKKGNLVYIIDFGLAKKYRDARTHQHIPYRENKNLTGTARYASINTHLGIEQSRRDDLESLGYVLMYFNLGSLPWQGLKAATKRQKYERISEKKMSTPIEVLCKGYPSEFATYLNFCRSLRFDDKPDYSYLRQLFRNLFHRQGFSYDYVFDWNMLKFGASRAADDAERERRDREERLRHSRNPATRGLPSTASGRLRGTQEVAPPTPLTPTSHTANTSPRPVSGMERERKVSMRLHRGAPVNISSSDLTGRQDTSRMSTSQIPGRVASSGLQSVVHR
Tyrosine-protein kinase ABL1 (Homo sapiens), sequence (P00519 whole entry): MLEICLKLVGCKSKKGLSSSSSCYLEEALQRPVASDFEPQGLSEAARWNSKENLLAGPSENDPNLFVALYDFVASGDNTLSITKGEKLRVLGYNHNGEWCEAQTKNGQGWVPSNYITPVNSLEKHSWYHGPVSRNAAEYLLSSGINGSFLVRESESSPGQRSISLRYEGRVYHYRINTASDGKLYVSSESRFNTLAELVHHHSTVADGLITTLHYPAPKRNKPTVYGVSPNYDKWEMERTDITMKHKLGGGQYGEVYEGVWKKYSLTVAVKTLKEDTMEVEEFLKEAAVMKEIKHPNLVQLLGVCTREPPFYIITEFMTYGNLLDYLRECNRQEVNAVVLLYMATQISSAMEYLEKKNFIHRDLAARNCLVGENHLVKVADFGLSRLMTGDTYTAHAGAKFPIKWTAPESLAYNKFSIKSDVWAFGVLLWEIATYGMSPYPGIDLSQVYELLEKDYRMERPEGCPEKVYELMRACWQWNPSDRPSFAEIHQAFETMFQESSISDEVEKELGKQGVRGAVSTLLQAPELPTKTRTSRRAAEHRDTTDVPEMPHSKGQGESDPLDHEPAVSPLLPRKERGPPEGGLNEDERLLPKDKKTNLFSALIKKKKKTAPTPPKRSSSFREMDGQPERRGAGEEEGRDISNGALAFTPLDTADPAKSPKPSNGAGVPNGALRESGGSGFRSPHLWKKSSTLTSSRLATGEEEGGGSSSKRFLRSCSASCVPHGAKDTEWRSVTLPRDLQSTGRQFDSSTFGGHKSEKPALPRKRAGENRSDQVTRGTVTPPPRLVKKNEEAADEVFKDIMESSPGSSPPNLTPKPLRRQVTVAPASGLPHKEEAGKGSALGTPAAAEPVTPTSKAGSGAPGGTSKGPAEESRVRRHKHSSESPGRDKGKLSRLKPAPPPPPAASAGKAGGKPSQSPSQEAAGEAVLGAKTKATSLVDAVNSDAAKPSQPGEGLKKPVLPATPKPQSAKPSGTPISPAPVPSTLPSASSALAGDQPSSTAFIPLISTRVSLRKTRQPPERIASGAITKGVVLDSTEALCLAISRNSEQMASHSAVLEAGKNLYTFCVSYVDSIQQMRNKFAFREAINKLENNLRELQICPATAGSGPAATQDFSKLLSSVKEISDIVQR

Broadly, the ΔTm is the shift of the melting midpoint relative to a reference. On to `COC(=O)c1ccc2c(c1)NC(=O)/C2=C(\Nc1ccc(-c2nccn2C)cc1)c1ccccc1`, for which the thermal shift (ΔTm) was 3.43 °C in experiment [1]; 0.27 °C in experiment [2]; -0.5 °C in experiment [3]; 1.96 °C in experiment [4]; -6.31 °C in experiment [5]; -1.46 °C in experiment [6].
Consider `Cc1ccc(NS(=O)(=O)c2ccc3c(c2)C2C=CCC2C(c2ccc(C(=O)O)cc2)N3)cc1C` (stereo unspecified), for which the ΔTm in experiment [1] is -0.61 °C; in experiment [2], 1.5 °C; in experiment [3], 0.36 °C; in experiment [4], -1.27 °C; in experiment [5], -3.84 °C; in experiment [6], -2.29 °C.
On to `CCN(CC)C/C=C/C(=O)Nc1cc2c(Nc3ccc(F)c(Cl)c3)ncnc2cc1OCC1CC1`, for which the ΔTm in experiment [1] is 7.73 °C; in experiment [2] it was -0.55 °C; in experiment [3] it was 0.34 °C; in experiment [4], -0.95 °C; in experiment [5], -0.24 °C; in experiment [6], 1.29 °C.
Regarding `COc1cc(Cl)c(C(=O)N[C@@H](CN[C@H]2CC[C@@H](N)CC2)Cc2ccc(C#N)cc2)cc1-c1ccc(CN[C@H](C)c2ccc(C)cc2)o1`, the ΔTm in experiment [1] was 0.33 °C; in experiment [2], 0.42 °C; in experiment [3], -0.07 °C; in experiment [4] it was -0.81 °C; in experiment [5] it was 0.33 °C; in experiment [6], 0.07 °C.
With `O=C(O)CCn1c2c(c3ccccc31)C[C@H](NS(=O)(=O)c1ccc(F)cc1)CC2`, the ΔTm in experiment [1] is 1.15 °C; in experiment [2] it was 1.26 °C; in experiment [3] it was 0.09 °C; in experiment [4] it was 0.24 °C; in experiment [5], 0.28 °C; in experiment [6], -0.02 °C.
`Cc1ccc(NC(=O)c2ccc3c(c2)OCCO3)cc1NC(=O)c1ccc2nc(OCCN3CCCC3)ccc2c1`: the ΔTm in experiment [1] was 2.56 °C; in experiment [2], 1.06 °C; in experiment [3] it was 1.91 °C; in experiment [4], 0.36 °C; in experiment [5], 0.33 °C; in experiment [6], -0.43 °C.
As to `Cc1cc(Cn2c(N3CC4(CNC4)C3)nc3cc(Cl)cc(N4CCN(C)CC4)c32)cc(C)c1F`, the ΔTm in experiment [1] is -0.24 °C; in experiment [2], 0.2 °C; in experiment [3], 0.39 °C; in experiment [4], -1.71 °C; in experiment [5], 0.34 °C; in experiment [6], 0.08 °C.
As to `CCCCc1c(-c2ccccc2)nc(N)nc1-c1ccc(OCc2ccccc2)c(F)c1F`, the ΔTm in experiment [1] was -0.08 °C; in experiment [2] it was -0.31 °C; in experiment [3] it was -3.97 °C; in experiment [4] it was -3.51 °C; in experiment [5], 0 °C; in experiment [6], -1.37 °C.
`COCCc1ccc(-c2c(C)nc3c(N4CCOCC4)ccnn23)cn1`: the ΔTm in experiment [1] was 0.28 °C; in experiment [2], 0.2 °C; in experiment [3], 0.24 °C; in experiment [4] it was -0.61 °C; in experiment [5], 0.69 °C; in experiment [6] it was 0.4 °C.
Turning to `CC1CNCCc2c1nc1ccnn1c2N1CC(C(=O)N2CCC(C)(C)C2)C1` (stereo unspecified), the ΔTm is 0.04 °C in experiment [1]; 0.37 °C in experiment [2]; 0.46 °C in experiment [3]; -0.58 °C in experiment [4]; 0.2 °C in experiment [5]; -0.21 °C in experiment [6].
Turning to `COc1cccc(CNc2ccc(S(=O)(=O)Nc3nc4ccccc4s3)cc2)c1O`, the ΔTm in experiment [1] was 0.16 °C; in experiment [2] it was 0.93 °C; in experiment [3], 0.86 °C; in experiment [4], 0.88 °C; in experiment [5], -0.57 °C; in experiment [6], 1.13 °C.
`CC(=O)N(CCN(C)C)c1ccc(N/C(=C2\C(=O)Nc3cc(Cl)ccc32)c2ccccc2)cn1`: the ΔTm in experiment [1] amounted to 8.38 °C; in experiment [2], 3.16 °C; in experiment [3], 2.87 °C; in experiment [4], 11.3 °C; in experiment [5], 0.38 °C; in experiment [6], 7.54 °C.
As for `Clc1ccc(-c2nc3sccn3c2/C=N/OCc2ccc(Cl)c(Cl)c2)cc1`, the ΔTm in experiment [1] is -0.76 °C; in experiment [2], -0.94 °C; in experiment [3], -2.09 °C; in experiment [4], -0.83 °C; in experiment [5], -0.15 °C; in experiment [6], -1.05 °C.
As to `COc1ccccc1N1CCN(c2ncnc3c2cnn3-c2ccccc2)CC1`, the ΔTm in experiment [1] was 0.32 °C; in experiment [2] it was -0.17 °C; in experiment [3], 0.84 °C; in experiment [4], -0.28 °C; in experiment [5], -0.07 °C; in experiment [6] it was -0.16 °C.
Take `CN(C)C(=O)Cn1cc(-c2ccc(-c3nnc4ccccn34)cc2)cn1`: the ΔTm in experiment [1] is -0.4 °C; in experiment [2], 0.44 °C; in experiment [3], 0.44 °C; in experiment [4], -0.7 °C; in experiment [5], 0.27 °C; in experiment [6], -0.04 °C.
With `CCOc1ccc(S(=O)(=O)Nc2ccc(Cl)cc2C#Cc2cnc(C(=O)O)cc2OC)c2ncccc12`, the ΔTm is -0.94 °C in experiment [1]; -1.65 °C in experiment [2]; -1.46 °C in experiment [3]; -1.14 °C in experiment [4]; -0.06 °C in experiment [5]; -2.25 °C in experiment [6].
With `CC(C)N(CCCCOCC(=O)O)c1cnc(-c2ccccc2)c(-c2ccccc2)n1`, the ΔTm in experiment [1] is 0.75 °C; in experiment [2], -0.83 °C; in experiment [3], 0.48 °C; in experiment [4], 0.74 °C; in experiment [5], -0.32 °C; in experiment [6], -1.44 °C.
As to `O=C(O)c1cccc(C2=C(c3cc(Cl)ccc3OCc3ccc(F)cc3F)CCC2)n1`, the ΔTm in experiment [1] is -0.85 °C; in experiment [2], -1.05 °C; in experiment [3] it was -0.59 °C; in experiment [4], 0 °C; in experiment [5], -0.17 °C; in experiment [6], -0.7 °C.
Consider `Nc1ncnc2c1c(COc1cccc(Cl)c1)nn2C1CCOCC1`, for which the ΔTm is 1.95 °C in experiment [1]; 0.26 °C in experiment [2]; 3.79 °C in experiment [3]; 0.11 °C in experiment [4]; 0.21 °C in experiment [5]; -4.79 °C in experiment [6].
Take `CCS(=O)(=O)Nc1cccc(Oc2cc(F)cc(Nc3ccc(I)cc3F)c2NS(=O)(=O)C2CC2)c1`: the ΔTm in experiment [1] was 1.05 °C; in experiment [2], 0.19 °C; in experiment [3], 0.44 °C; in experiment [4] it was 2.25 °C; in experiment [5], -1.88 °C; in experiment [6], 0.23 °C.
Consider `CCCN1C(=O)c2ccc(Cl)cc2Nc2ncccc21`, for which the ΔTm came out at 0.81 °C in experiment [1]; 0.95 °C in experiment [2]; 0.61 °C in experiment [3]; 0.22 °C in experiment [4]; 0.22 °C in experiment [5]; 1.35 °C in experiment [6].
`CC(C)(C)OC(=O)CN(Cc1ccc(Cl)cc1)Cc1ccc([N+](=O)[O-])s1`: the ΔTm in experiment [1] is 0.48 °C; in experiment [2], 0.83 °C; in experiment [3], 0.3 °C; in experiment [4] it was -0.54 °C; in experiment [5] it was 0.12 °C; in experiment [6] it was -1.37 °C.
For `CC1CCN(C(=O)[C@H](CCn2cccc2C#N)NS(=O)(=O)c2cccc3[nH]ccc23)CC1`, the ΔTm in experiment [1] is 0.43 °C; in experiment [2] it was 0.31 °C; in experiment [3], 0.54 °C; in experiment [4], 0.64 °C; in experiment [5], 0.72 °C; in experiment [6], -0.11 °C.
With `N#CC[C@H](C1CCCC1)n1cc(-c2ncnc3[nH]ccc23)cn1`, the ΔTm in experiment [1] was found to be 3.71 °C; in experiment [2], 1.43 °C; in experiment [3] it was 2.02 °C; in experiment [4], 4.04 °C; in experiment [5] it was 0.74 °C; in experiment [6], 5.6 °C.
For `CC(C)(O)CNC(=O)N1C(=O)N(c2cccc(C(F)(F)F)c2)C2=C(C(=O)CC2)[C@H]1c1ccc(C#N)cc1`, the ΔTm was 0.05 °C in experiment [1]; 0.79 °C in experiment [2]; 0.12 °C in experiment [3]; 0.33 °C in experiment [4]; -0.03 °C in experiment [5]; 0.08 °C in experiment [6].
On to `CN1C(=O)c2ccccc2N(C)c2nc(Nc3cnn(C4CCNCC4)c3)ncc21`, for which the ΔTm was 9.76 °C in experiment [1]; 1.04 °C in experiment [2]; 0.9 °C in experiment [3]; 0.14 °C in experiment [4]; 0.53 °C in experiment [5]; 16.4 °C in experiment [6].

These data come from ChEMBL document CHEMBL5308504, “Tm Shift (DSF) assay results for EUbOPEN Chemogenomics Library” (2023).
